The target of experiment [1] is T1, Ephrin type-A receptor 3 (Homo sapiens) (UniProt P29320).
T1 sequence (whole entry): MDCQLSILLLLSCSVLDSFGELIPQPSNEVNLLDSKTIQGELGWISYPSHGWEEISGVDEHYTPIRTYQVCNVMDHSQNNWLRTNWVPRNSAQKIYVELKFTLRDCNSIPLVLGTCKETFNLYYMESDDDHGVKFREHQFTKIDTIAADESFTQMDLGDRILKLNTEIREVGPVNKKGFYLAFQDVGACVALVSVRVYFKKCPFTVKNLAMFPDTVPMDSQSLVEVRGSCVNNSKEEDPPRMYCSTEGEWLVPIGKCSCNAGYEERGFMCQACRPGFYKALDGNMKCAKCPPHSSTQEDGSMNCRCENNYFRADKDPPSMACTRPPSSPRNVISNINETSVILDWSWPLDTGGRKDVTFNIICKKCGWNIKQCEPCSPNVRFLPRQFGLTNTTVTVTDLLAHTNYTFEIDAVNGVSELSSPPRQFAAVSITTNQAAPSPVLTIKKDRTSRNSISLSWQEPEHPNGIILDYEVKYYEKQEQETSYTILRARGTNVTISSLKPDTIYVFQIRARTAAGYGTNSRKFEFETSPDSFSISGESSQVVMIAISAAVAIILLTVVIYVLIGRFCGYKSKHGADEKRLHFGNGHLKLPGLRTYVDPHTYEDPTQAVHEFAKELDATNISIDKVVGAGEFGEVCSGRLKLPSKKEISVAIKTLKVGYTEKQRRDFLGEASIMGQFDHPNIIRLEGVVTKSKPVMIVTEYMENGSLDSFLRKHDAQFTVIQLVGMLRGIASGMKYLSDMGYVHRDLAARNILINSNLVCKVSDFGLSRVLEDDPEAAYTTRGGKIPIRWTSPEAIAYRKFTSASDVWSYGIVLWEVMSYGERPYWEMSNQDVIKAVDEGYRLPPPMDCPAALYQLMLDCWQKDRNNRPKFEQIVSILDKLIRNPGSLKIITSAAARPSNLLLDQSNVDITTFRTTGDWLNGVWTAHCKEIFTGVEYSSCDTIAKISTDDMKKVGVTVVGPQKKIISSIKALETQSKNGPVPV
Conditions: at 10 µM.

For experiment [2], the target named is Ephrin type-A receptor 4 (Homo sapiens) (UniProt P54764). Conditions: at 1 µM.
Sequence of Ephrin type-A receptor 4 (Homo sapiens) (P54764 whole entry): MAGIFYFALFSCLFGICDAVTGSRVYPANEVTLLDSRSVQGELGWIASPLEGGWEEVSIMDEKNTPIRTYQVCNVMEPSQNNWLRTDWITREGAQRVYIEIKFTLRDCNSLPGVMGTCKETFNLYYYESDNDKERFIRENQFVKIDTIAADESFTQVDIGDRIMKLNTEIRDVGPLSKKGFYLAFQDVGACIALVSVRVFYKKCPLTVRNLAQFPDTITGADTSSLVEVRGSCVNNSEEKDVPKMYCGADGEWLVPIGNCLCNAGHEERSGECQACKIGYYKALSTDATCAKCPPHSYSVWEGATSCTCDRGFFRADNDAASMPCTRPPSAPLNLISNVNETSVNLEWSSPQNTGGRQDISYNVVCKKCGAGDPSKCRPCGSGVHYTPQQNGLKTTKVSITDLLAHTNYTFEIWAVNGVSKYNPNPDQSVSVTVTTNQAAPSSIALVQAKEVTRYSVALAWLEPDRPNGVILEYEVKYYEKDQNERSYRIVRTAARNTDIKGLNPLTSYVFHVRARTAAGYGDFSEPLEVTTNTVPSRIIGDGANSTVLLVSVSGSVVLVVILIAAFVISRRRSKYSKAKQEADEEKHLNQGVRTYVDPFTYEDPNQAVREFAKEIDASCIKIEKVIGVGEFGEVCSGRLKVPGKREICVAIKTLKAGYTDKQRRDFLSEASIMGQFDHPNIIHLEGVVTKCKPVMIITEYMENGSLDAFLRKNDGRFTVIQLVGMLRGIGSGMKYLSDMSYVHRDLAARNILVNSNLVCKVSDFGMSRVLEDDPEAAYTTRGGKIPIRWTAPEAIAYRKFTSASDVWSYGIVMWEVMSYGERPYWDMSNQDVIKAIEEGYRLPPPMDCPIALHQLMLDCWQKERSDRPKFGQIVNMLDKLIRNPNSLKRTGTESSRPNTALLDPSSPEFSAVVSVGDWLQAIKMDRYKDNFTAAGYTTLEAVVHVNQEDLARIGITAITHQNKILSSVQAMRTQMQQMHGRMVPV
Experiment [3] has the same target. As to conditions: at 10 µM.
Experiment [4] has as its target Ephrin type-A receptor 5 (Homo sapiens) (UniProt P54756). Conditions: at 1 µM.
The target is the same in experiment [5]. As to conditions: at 10 µM.
Experiment [6] deals with Ephrin type-A receptor 7 (Homo sapiens) (UniProt Q15375). Conditions: at 1 µM.
Sequence of Ephrin type-A receptor 7 (Homo sapiens) (Q15375 28-998 limits assumed): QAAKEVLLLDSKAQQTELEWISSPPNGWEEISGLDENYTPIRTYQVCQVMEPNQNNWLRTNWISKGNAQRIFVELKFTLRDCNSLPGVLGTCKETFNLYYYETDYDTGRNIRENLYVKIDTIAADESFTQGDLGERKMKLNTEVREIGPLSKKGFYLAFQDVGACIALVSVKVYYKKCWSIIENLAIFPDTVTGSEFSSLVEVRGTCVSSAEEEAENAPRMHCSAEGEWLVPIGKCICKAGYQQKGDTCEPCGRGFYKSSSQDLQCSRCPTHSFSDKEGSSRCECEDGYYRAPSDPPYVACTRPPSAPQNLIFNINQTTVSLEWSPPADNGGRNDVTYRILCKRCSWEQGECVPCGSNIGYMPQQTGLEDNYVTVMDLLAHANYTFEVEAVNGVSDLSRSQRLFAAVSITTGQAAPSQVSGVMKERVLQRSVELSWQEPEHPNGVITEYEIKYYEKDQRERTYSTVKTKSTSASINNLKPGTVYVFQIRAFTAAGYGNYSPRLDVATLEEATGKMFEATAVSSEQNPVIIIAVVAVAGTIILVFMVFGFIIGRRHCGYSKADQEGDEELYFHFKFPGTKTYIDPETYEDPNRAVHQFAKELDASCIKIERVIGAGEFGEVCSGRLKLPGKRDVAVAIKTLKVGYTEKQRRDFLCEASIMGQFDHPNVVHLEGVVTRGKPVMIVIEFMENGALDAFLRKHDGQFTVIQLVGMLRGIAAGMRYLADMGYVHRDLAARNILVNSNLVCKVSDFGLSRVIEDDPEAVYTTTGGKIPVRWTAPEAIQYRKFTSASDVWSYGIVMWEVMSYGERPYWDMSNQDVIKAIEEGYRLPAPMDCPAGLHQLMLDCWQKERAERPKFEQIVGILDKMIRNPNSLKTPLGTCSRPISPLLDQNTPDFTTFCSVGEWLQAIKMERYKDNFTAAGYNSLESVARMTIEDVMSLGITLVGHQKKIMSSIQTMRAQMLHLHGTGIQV
Experiment [7] shares this target. As to conditions: at 10 µM.
The target in experiment [8] is T2, Ephrin type-A receptor 8 (Homo sapiens) (UniProt P29322).
T2 sequence (whole entry): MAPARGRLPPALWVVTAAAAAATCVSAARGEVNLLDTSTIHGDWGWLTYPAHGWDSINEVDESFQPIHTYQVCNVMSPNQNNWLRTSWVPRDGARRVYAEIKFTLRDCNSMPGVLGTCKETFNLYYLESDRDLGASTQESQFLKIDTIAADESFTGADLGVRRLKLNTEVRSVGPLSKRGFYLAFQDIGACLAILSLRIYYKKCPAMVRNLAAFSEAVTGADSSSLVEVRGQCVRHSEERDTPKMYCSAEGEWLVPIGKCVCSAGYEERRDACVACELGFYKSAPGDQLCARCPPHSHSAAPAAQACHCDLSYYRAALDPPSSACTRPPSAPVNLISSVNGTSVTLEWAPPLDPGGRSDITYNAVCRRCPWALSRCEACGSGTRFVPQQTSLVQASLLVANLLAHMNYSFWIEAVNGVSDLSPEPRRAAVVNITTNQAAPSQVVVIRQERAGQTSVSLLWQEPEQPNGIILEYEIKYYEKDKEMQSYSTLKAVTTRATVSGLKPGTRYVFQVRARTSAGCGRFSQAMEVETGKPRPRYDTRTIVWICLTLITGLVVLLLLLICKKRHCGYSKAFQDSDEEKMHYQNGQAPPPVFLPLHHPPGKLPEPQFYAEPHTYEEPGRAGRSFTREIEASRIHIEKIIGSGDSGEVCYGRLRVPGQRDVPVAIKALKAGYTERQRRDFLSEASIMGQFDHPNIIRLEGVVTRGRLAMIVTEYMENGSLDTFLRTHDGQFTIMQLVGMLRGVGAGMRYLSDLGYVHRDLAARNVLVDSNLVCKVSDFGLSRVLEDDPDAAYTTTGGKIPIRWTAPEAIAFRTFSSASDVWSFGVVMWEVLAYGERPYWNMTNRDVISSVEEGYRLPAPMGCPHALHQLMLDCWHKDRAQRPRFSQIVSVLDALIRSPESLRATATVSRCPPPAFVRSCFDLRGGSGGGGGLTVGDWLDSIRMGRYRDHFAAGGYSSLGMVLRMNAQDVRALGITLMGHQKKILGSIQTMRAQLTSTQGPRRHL
As to conditions: at 1 µM.

For experiment [9], the target named is T2, Ephrin type-A receptor 8 (Homo sapiens). As to conditions: at 10 µM.
Experiment [10] deals with T3, Ephrin type-B receptor 1 (Homo sapiens) (UniProt P54762).
T3 sequence (whole entry): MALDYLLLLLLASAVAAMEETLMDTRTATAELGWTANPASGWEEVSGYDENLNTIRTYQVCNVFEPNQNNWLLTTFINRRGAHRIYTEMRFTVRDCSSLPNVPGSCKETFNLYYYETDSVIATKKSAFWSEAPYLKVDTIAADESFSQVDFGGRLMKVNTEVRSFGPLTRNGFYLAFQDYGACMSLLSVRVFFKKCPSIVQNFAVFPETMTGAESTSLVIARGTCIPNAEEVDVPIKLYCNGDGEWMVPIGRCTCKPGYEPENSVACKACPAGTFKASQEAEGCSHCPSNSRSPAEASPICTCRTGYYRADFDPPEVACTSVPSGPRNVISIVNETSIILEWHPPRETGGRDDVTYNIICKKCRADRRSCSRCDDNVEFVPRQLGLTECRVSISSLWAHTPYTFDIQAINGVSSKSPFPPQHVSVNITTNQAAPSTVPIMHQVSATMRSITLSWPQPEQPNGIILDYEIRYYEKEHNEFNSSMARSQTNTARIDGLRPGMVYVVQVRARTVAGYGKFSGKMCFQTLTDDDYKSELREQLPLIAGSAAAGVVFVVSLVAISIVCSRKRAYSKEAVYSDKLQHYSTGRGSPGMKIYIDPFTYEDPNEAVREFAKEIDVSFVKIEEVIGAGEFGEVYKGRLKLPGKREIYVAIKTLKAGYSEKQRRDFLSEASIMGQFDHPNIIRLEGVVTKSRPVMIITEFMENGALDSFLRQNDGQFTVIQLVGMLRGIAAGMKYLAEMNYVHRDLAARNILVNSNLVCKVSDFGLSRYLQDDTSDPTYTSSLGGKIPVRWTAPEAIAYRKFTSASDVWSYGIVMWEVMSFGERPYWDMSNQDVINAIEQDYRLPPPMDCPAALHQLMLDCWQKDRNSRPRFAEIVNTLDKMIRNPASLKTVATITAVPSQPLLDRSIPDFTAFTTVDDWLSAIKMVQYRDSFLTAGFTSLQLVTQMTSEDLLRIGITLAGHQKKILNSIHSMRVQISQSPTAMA
As to conditions: at 1 µM.

Sequence of Ephrin type-A receptor 5 (Homo sapiens) (P54756 whole entry): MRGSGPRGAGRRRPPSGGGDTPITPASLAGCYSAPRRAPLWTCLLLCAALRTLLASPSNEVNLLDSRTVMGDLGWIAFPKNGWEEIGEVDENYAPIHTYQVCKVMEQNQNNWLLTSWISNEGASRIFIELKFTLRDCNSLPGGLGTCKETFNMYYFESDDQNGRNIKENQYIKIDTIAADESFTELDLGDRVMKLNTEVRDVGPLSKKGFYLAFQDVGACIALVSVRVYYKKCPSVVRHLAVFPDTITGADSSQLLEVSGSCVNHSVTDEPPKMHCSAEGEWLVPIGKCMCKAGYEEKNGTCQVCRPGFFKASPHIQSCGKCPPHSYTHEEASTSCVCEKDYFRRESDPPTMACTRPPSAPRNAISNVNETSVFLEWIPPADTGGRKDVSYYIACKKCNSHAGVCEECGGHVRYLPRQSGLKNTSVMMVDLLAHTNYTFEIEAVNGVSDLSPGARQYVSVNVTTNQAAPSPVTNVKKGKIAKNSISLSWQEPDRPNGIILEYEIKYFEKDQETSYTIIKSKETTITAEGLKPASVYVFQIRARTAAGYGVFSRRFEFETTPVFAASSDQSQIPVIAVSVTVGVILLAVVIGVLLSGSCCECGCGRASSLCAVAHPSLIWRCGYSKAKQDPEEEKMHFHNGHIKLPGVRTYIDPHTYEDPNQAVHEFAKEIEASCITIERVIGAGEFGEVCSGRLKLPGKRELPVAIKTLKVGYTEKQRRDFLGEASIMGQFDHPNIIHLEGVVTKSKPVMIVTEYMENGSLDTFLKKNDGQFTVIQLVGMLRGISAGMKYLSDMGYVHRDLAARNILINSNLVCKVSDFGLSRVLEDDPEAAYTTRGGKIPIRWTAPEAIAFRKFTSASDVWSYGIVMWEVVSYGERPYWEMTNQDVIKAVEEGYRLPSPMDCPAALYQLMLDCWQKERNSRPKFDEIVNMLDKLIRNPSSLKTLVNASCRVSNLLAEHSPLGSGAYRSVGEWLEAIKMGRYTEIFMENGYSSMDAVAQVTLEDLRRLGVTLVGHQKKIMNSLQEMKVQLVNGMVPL

In the case of `Cc1nc(-c2ccccc2)c(-c2ccncc2)o1`, the residual activity in experiment [1] is 77%; in experiment [2], 109%; in experiment [3] it was 102%; in experiment [4], 35%; in [5] it was 29%; in experiment [6] it was 94%. The residual activity came to 89% in experiment [7], 65% in experiment [8], 54% in experiment [9] and 63% in [10].

Source of the values: ChEMBL document CHEMBL2218924, “A broad activity screen in support of a chemogenomic map for kinase signalling research and drug discovery” (Biochem J, 2013).
